The source of these data is the supplement of paper PMC6555819.

For the assay, the system named is VDR:RXRa (NR concentration 270 nM, RXRa partner concentration 90 nM). The assay is described as follows: PBM binding z-score (relative to random genomic background probes); higher = stronger binding; sequences stand for … in GC…GCGATTGACAGCGTAGAATGAAGG
As to the method:
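Protein-binding microarray (Agilent 4x180K custom design, double-stranded 60-nt probes: 5' GC cap, 34-nt variable region, 24-nt constant primer region; full probe sequence given). Purified or IVT nuclear receptor:RXRα heterodimers (3:1 NR:RXRα, mostly 270:90 nM) or homodimers were incubated for 1 h in PBS with 2% milk and no ligand, then detected with Alexa488 antibodies. Fluorescence from o1-orientation probes (~5 replicates averaged) was converted to z-scores against 500 random hg19 background probes. Variable regions are seed direct-repeat (DR0–DR5) sites, all their single-nucleotide variants and half-site ablations.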
The sequence CCTCGGAGGACAGACGGTCAGAGCTGTCCGCTTT returned a PBM binding z-score of -0.53.
The sequence ATCTCTAGGTAAGACTCAGTTCCGTGAAGAACGC had a PBM binding z-score of 0.121.
The value for CCTGACGGGTCACTCCAGGTTATAGCATCGGAGT was 3.46.
The value for CCTTACGGGTCAAGGTTATAGCACGGGTGGTACG was 3.41; that for ATCTCTAGGCAAAAGTTCAGTGAATCCCGAGGAT was 0.715.
The figure for CGTCCAAGGTCAATGCTAGGTAAGTGAAAGCATT is 3.62; for CAAACTAGGACAAAGGTCAAAGTCGAGCCAACCA it is 4.93; for ACAGACAGGTGAGTGAACGTAACTCAGCTGGACG it is -0.318.
Consider TCAATTAGTTGATTAGGGCAACCGAAACAGCGGA, for which the PBM binding z-score is 0.35.
The figure for AGCCAAAGTTCAGGACGAGGTAACGTAAAGCACG is 2.71; for ATCGAAAGGTCGACGAGCTGAGTATACACCGTTT it is 2.15; for CGAACTAGGTCAGAACAGGTCAGTGAAGGATGAT it is 2.68.
The value for AGAATGAGATTAAGATCAGGGAAACAGAATACAT was -0.149; that for TCATATGGGTAAAAGGTGAAAGTCGGTGTGGTAA was 1.34.
The figure for AGTCATAGTTCATCTAGGTAACGTAAGATATGCT is 2.54; for CCTAGTCGGTCAAGGTCACACACGCTATAGGTAC it is 4.29.
GCTATTAGTAGAAAGGGCAACCGAATGATTCTCG gave a PBM binding z-score of 0.11.
The figure for ATATGTAGGCTATCGGGTCATTCAGTTTGCGCAT is 4.58; for TGATTGAGGTTATAAGATCAGGGAACGTTGCAAA it is 1.01; for CCTTACGGGTCACGAGTTTATAGCACGACGAGCG it is 5.73.
Sequence CGTCCAAGTTCAATGCTAGGTCAGTGAAAGCATT showed a PBM binding z-score of 4.26.
AATACAGGGTTACTAGGCCAGAGTAGGTACGAAT displayed a PBM binding z-score of 0.824.
The value for GTTTGTAGATCAAGGTTAAGAAAGACTAAGCTAA was 1.03; that for TCATATAGGTAATACAGCTGAAAGTCGGCATCTA was 0.891; that for TCTAGCAGGACAGAGGGTCACTCAAGAGGTACGG was 1.39.
The value for TCTAGCAGGCCAGAGAGTCACTCAAGAGGTACGG was -0.279; that for CCTACGGGGCCAAAAAGGTCATTGATGCCGATAA was 5.88.
In the case of GCTATTAGTTGAAAGGGCAACCAAATGATTCTCG, the PBM binding z-score stood at 0.604.
In the case of TCTTGTAGATCAAAAGAGGTTAAGAAAGTGCGCT, the PBM binding z-score came to 1.72.
The value for TGTCAAAGTTCAAAGGTAACGTACGTATCCACAC was 5.05.
Consider GCTTACGGGTCAAAGGTAATAGCATGAATAGAAT, for which the PBM binding z-score stood at 4.12.
CCTAGTTGGTCAGGATGTCACACACCGGATATGA displayed a PBM binding z-score of 0.176.
GTTGCTAGGTCAACTGATGGTCAGCTAAAGCTCG showed a PBM binding z-score of 2.05.
The figure for ACTAGTTTGTCAGCTGAGGTCACACACAATTCGG is 4.34.
Consider GGTAGCAGGCCATTTGGGTCACTCAATGACGGGC, for which the PBM binding z-score was determined as 1.14.
TCTAGTTGGTCAAAGGTCACACGCTCGAAATGCG showed a PBM binding z-score of 5.38.
The figure for ATCGAAAGGTCGACGAGGTGAGTACACACCGTTT is 5.59; for CCTTACTGGTCACTGACAGGTTATAGCATTTGGA it is 0.592.
CCTACTGCGCCAAAAAGGTCATTGATGCCGATAA showed a PBM binding z-score of 4.94.
The value for GCTGCTAGGTCAACTGATGGTCCGCTAAAGCTCG was 1.31.
